In the library only some 21% were active in any assay of this set; here they are far more common.
CHX counter: Cycloheximide Counterscreen for Small Molecule Inhibitors of Shiga Toxin; cell reporter, cycloheximide protein synthesis inhibition counterscreen; max response, %; 300,000 tested, 12% active; in the data active = max response mostly above about 13%, no sharp cut-off; inactive = mostly below about 14%; also: read at 38.3 µM for the half of the compounds with a filed dose; 0% is about no effect
Pf growth 48h: Primary qHTS for delayed death inhibitors of the malarial parasite plastid, 48 hour incubation. AID 504832, 2011. 310,000 tested, 5.9% active. Potency, µM (series often up to 28.7 µM), for inactives: top-dose activity change, negative = inhibition, most hits filed as inhibitors. P. falciparum luciferase growth in erythrocytes, 48 h; also: potency is read from the fitted curve at half-maximal effect; % is scaled to controls: 0 for no effect and ±100 for the full control effect
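Luciferase-expressing parasites in RBCs, 2% Hct / 0.1% parasitemia final; RPMI 1640 + 0.5% Albumax; 37 C, 5% CO2, one generation; luminescence read-out, lower signal = inhibition.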
NS1 function inh: qHTS Assay for Inhibitors of Influenza NS1 Protein Function | Potency, µM (top dose mostly 46.1 µM), without a hit: top-dose activity, positive = more growth | 270,000 tested, 0.4% active; calls by dose curve; also: potency is read from the fitted curve at half-maximal effect; actives are rising curves; nearly all actives have a fitted effect of over 50% in size
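Compounds were scored for reversing the slow growth caused by influenza A NS1 in S. cerevisiae, measured by optical density at 600 nm. Assay medium contained 2% galactose at pH 6.0; NS1-free yeast of the same strain were the positive control.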
Shiga inhibitor: A qHTS for Small Molecule Inhibitors of Shiga Toxin; 290,000 tested, 9.2% active; inhibition, % at 38.7 µM; Vero cells, Shiga toxin protein synthesis inhibition reporter; in the data active = inhibition mostly above about 28%, no sharp cut-off; inactive = mostly below about 43%; also: 0% is about no effect
Pf growth 96h: Primary qHTS for delayed death inhibitors of the malarial parasite plastid, 96 hour incubation; P. falciparum luciferase reporter growth, 96 h; Potency, µM (series often up to 28.7 µM), for the others: top-dose activity change, negative = inhibition, hits mostly inhibitors; 320,000 tested, 6.9% active; also: potency is read from the fitted curve at half-maximal effect; % is scaled to controls: 0 for no effect and ±100 for the full control effect
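Cell-based qHTS: luciferase-tagged P. falciparum in erythrocytes (2% hematocrit, 0.05% parasitemia final) incubated with compounds for 96 hours, 37 C, 5% CO2; luciferase detection reagent then added and luminescence measured.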
The depositor's hits bear a star; ? = inconclusive; . = no result given; + = active, no number; [ ] = remark or other dose. Unless noted, calls follow the shape of the dose curve; as a rule, active = well fitted inhibition curve with a large enough effect; inconclusive = small, poorly fitted or top-dose-only effect, or another doubt; inactive = no such curve, though single readings can be large or run the other way.

SMILES | CHX counter | Pf growth 48h | NS1 function inh | Shiga inhibitor | Pf growth 96h
CCCCc1cc(=O)oc2cc(C)cc(OC(C)C(=O)NCc3ccccn3)c12 (centres undefined) | -2 | ? | 12% | -3 | ?
COc1ccc(CN2CCCC(CNC(=O)c3ccc(F)cc3)C2)c(F)c1 (centres undefined) | 5 | -25% | -2% | 24 | 1.9µM*
CCC(=O)Oc1ccc(-c2cnc3ccccc3n2)cc1 | 32* | 28% | -43% | 60 | 317%
CC(=O)Nc1ccc(SCC(Cc2ccccc2)N2CCN(CCc3ccccc3)CCC2=O)cc1 (centres undefined) | 0 | . | . | -10 | .
CCC(=O)Nc1ccc2c(c1)ncn2C | -2 | 21% | 0% | 5 | ?
O=C(Nc1ccc(F)cc1F)c1cccc(C(=O)Nc2ccc(F)cc2F)n1 | -1 | 43% | 7% | -5 | ?
O=C(Nc1ccc(Oc2ccc(C(F)(F)F)cn2)c(Cl)c1)C1CC1 | 5 | ? | . | 11 | 12µM*
CN(C)c1cccc(C(=O)N/N=C/c2ccsc2)c1 | 67* | 122% | 6% | 80* | 59%
CCn1c(=O)c2cc(C(=O)N(C)c3ccc(OC)cc3OC)sc2c2ccccc21 | -2 | ? | 3% | -8 | 10µM*
CCc1nc2oc3ccccc3c(=O)c2cc1C(=O)OC | 24* | 118% | 3% | 51* | 49%
COCCNC(=O)c1ccccc1NC(=O)C1COc2ccccc2O1 (centres undefined) | -3 | -3% | -12% | 13 | ?
Cc1cc(C(=O)N/N=C/c2ccccc2)c(C)o1 | 58* | 86% | -7% | 68* | 107%
COc1ccc(C(C)=O)cc1CC(=O)NCCCn1ccnc1 | -2 | ? | 1% | -3 | 10%
Cc1cccc(N(C)C(=O)c2cc3cc4ccc(C)cc4nc3o2)c1 | 39* | -18% | -55% | + | 13%
CCN1C/C(=C/c2cccc([N+](=O)[O-])c2)C(=O)/C(=C/c2cccc([N+](=O)[O-])c2)C1 | -7 | 1.7µM* | -18% | 1 | 2.3µM*
O=C1CCCC(=O)N1c1ccc(Oc2ccc(Cl)cc2)cc1 | 22* | 18% | 2% | 41* | 19%
Cc1ccc(-c2nc3ccc(Cl)cc3n2OC(C)C(=O)O)cc1 (centres undefined) | 36* | 24% | 4% | 83* | 13%
O=C1NN(c2ccc(F)cc2)C(=O)/C1=C\C=C\c1ccco1 | -2 | -1% | 22% | 9 | 1.7µM*
COc1ccc(C(=O)NN=C2CCCC2)cc1OC | -2 | 17% | 0% | -2 | ?
N#CCc1ccc(NC(=O)Nc2cccc3ccccc23)cc1 | 16* | 25% | 2% | 22 | 28%
O=c1c2ccccc2nc(/C=C/c2ccc(Br)cc2)n1CCCO | 14 | ? | -2% | 13 | 8%
NC(=O)CS(=O)C(c1ccccc1)c1ccccc1 (centres undefined) | -5 | -8% | . | 22 | 6µM*
NC(=O)c1ccc(NC(=O)CNCc2ccccc2Cl)cc1 | 14* | 14% | 4% | 49* | 7%
Cc1cc(C)c2nc(SCC(=O)Nc3cc(C)on3)c(C#N)cc2c1 | -2 | -1% | 0% | -4 | 18%
COc1ccc(NC(=O)N(Cc2cccnc2)Cc2ccccc2Cl)c(OC)c1 | . | . | -121% | . | .
SMILES | CHX counter | Pf growth 48h | NS1 function inh | Shiga inhibitor | Pf growth 96h
CCc1nc2ccc(C(=O)N3CCN(c4ccc(Cl)cc4)CC3)cc2nc1CC | -1 | -10% | -17% | -2 | 5.2µM*
Cc1cc(Nc2ccc(Cl)cc2)nc(N)n1 | 68* | ? | 7% | 63* | 2.6µM*
CC(C)(C)C(=O)CN1C(=O)NC(c2ccccc2)(c2ccccc2)C1=O | -5 | ? | 1% | -5 | ?
Cc1ccc(S(=O)(=O)CCC(=O)Nc2nc(-c3ccccn3)cs2)cc1 | . | 13µM* | . | . | 10µM*
CNc1nc(N/N=C/c2cc3c(cc2[N+](=O)[O-])OCO3)nc(Nc2ccccc2)n1 | -2 | 2.6µM* | . | -32 | -13%
O=C(O)c1ccc(OCc2ccccc2)c(Cl)c1 | . | . | -30% | . | .
CCOC(=O)c1cnc2ccc(OCC)cc2c1NCc1ccccc1 | 19* | 12µM* | -102% | 42* | ?
C/C(=N\Nc1ccc(F)cc1F)c1ccc(F)cc1 | -2 | 10% | 2% | -14 | 21%
COc1ccc(NC(=O)CN(C)C(=O)c2cn(-c3ccccc3)nc2-c2ccc(OC)cc2)cc1 | . | 13µM* | . | . | ?
COc1ccc(C(=O)NCC2(c3ccccc3)CCCC2)c(OC)c1 | -10 | 13%[0.00184 µM] | -5% | 14 | ?
O=C(Cc1ccccc1)N/N=C/C=C/c1ccccc1[N+](=O)[O-] | 16* | 49% | -8% | 18 | 85%
COc1ccc(OC)c(-c2csc(N(CC3CCCO3)C(=O)Cc3ccccc3)n2)c1 (centres undefined) | 1 | ? | 6% | -16 | 1.9µM*
CCN(CC)CCN1C(=O)c2ccccc2NC1c1ccc(C)cc1 (centres undefined) | 1 | 1.7µM* | 3% | -7 | .
COc1ccc(/C(C)=N/NC(=O)c2ccncc2)cc1 | -3 | 43% | -6% | -5 | -23%
O=C(NCCC1=CCCCC1)C1CC(=O)N(Cc2ccccc2)C1 (centres undefined) | 1 | -10% | 1% | 0 | 2%
Cc1ccc2nc(SCC(=O)N3c4ccccc4CC3C)c(C)cc2c1 (centres undefined) | 18 | . | 7% | -4 | ?
CCCCn1c(N)c(N(CC(C)C)C(=O)c2ccc(OCc3c(C)noc3C)cc2)c(=O)[nH]c1=O | . | ? | . | . | 9%
CC1(C)CC(=O)C(C(c2ccc(Br)cc2)C2C(=O)CC(C)(C)CC2=O)C(=O)C1 | -3 | 111% | -7% | -11 | ?
CCN(CC)c1ccc(/C=N/NC(=O)c2cc3ccccc3[nH]2)cc1 | 20* | -4% | -18% | 28 | -53%
CC1CCN(CCc2nc3cc(NC(=O)COc4ccccc4)ccc3n2C)CC1 | 6 | ? | 7% | 7 | ?
CCOC(=O)N1CCc2c(sc(NC(=O)CN(CC)CC)c2C#N)C1 | 2 | 8% | 1% | 14 | -9%
COc1ccc(Cl)cc1NC(=O)c1ccc2c(SCC(=O)O)c3c(nc2c1)CCCC3 | 6 | ? | ? | -13 | ?
Cn1c(SCc2ccccc2)nnc1-c1c[nH]c2ccccc12 | 21* | -17% | -15% | 48* | -15%
O=C(NCCCl)c1ccc(OCc2ccccc2)cc1Cl | 34* | 78% | . | 66* | 200%
C=CCOC(=O)COc1ccc2c(C)c(CC)c(=O)oc2c1 | -2 | 7% | -45% | -5 | ?
CN1CCN(C(=O)c2cc(Br)cn2C)CC1 | -4 | . | 4% | -3 | 13%
C/C=C/C=C\C(=O)Nc1cccc(C2=NOC3(C2)C[C@@H](C(N)=O)N(C(=O)c2cc([N+](=O)[O-])cc([N+](=O)[O-])c2C)C3)c1 (some centres undefined) | -1 | ? | -3% | 3 | ?
O=C1CCN(CCc2ccccc2)CCN1[C@H](CSc1ccc(Br)cc1)Cc1ccccc1 | -5 | 13µM* | -52% | -5 | 8.3µM*
Cc1ccc(NC(=O)c2cc3cccc([N+](=O)[O-])c3[nH]2)cc1 | 46* | 12% | -6% | 84* | -65%

Screening results: PubChem, National Center for Advancing Translational Sciences (NCATS)
